# In all, about 8,300 sequences were measured (“log2 fold change of degron read counts, EGFP-low vs EGFP+ sorted cells (limma voom), compound-induced degradation”: median about -1.1, highest 2% from about 3.2 on). The sample holds the highest values, similar sequences and a random draw of the others, so the mix is not that of the screen.
# T1: CRBN, Q96SW2
# T1 chain: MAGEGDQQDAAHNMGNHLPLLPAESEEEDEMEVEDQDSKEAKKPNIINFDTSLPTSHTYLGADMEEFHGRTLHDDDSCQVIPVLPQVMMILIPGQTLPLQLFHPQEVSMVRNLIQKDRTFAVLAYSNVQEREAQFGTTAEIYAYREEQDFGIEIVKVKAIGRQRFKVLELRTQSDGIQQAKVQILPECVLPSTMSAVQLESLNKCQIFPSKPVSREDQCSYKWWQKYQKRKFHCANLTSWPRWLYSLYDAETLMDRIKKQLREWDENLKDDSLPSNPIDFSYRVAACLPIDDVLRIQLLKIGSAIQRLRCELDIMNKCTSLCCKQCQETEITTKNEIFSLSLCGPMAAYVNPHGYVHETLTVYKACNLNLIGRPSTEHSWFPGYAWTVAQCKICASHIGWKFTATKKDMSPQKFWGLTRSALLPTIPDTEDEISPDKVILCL
# Target: T1, CRBN, Q96SW2
# Assay: log2 fold change of degron read counts, EGFP-low vs EGFP+ sorted cells (limma voom), compound-induced degradation; higher = more compound-induced degradation of the degron-EGFP fusion; degrons are variants of IKZF1/3 zinc finger 2; compound dose not given here
# Details: Jurkat, 18 h
# [1] = compound: compound 19 (5-tert-butyl-thalidomide)
# [2] = compound: compound 22 (5-morpholino-thalidomide)
# [3] = compound: compound 33 (diphenyl IMiD analogue)
# 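Note: pooled lentiviral library of zinc finger degron-EGFP fusions in mCherry-positive Jurkat cells, FACS-sorted after compound exposure, with degron abundance counted by next-generation sequencing.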
Sequence,log2 fold change of degron read counts [1],log2 fold change of degron read counts [2],log2 fold change of degron read counts [3],log2 fold change of degron read counts (compound: thalidomide)
"FHCPQCGAWFTQKGNLLRHIKL [46F_47H_49P_50Q_52G_53A_54W_55F_67L_, Q9UKT9]",-1.82,-2.04,-1.61,-2.14
"FLCDICGAEFTQKGNLLRHIKL [46F_47L_49D_50I_52G_53A_54E_55F_67L_, Q9UKT9]",-0.631,-2.41,-1.1,-0.617
"FDCDQCGAYFTQKGNLLRHIKL [46F_47D_49D_50Q_52G_53A_54Y_55F_67L_, Q9UKT9]",-2.22,-2.78,-2.57,-2.51
"FICPICGANFTQKGNLLRHIKL [46F_47I_49P_50I_52G_53A_54N_55F_67L_, Q9UKT9]",-0.552,2.74,2.01,2.63
"FACPICGANFTQKGNLLRHIKL [46F_47A_49P_50I_52G_53A_54N_55F_67L_, Q9UKT9]",3.04,1.85,1.61,1.07
"FWCPICGANFTQKGNLLRHIKL [46F_47W_49P_50I_52G_53A_54N_55F_67L_, Q9UKT9]",2.99,3.64,1.91,1.51
"LTCEICGFGCTQKGNLLRHIKL [46L_47T_49E_50I_52G_53F_54G_55C_67L_, Q9UKT9]",0.777,1.03,0.337,1.18
"FHCPICGAYFTQKGNLLRHIKL [46F_47H_49P_50I_52G_53A_54Y_55F_67L_, Q9UKT9]",2.3,1.96,1.93,0.872
"FNCNQCGHKFTQKGNLLRHIKL [46F_47N_49N_50Q_52G_53H_54K_55F_67L_, Q9UKT9]",-2.94,-2.21,-2.62,-2.32
"FTCDVCGALFTQKGNLLRHIKL [46F_47T_49D_50V_52G_53A_54L_55F_67L_, Q9UKT9]",-1.7,-2.19,-1.1,-1.72
"FTCNVCGAAFTQKGNLLRHIKL [46F_47T_49N_50V_52G_53A_54A_55F_67L_, Q9UKT9]",0.179,1.08,1.44,1.29
"FTCPVCGAAFTQKGNLLRHIKL [46F_47T_49P_50V_52G_53A_54A_55F_67L_, Q9UKT9]",2.3,3.11,2.78,3
"FTCEVCGAAFTQKGNLLRHIKL [46F_47T_49E_50V_52G_53A_54A_55F_67L_, Q9UKT9]",2.8,3.24,2.06,3.05
"FSCEVCGAAFTQKGNLLRHIKL [46F_47S_49E_50V_52G_53A_54A_55F_67L_, Q9UKT9]",3.6,3.21,2.57,2.01
"FKCEVCGAAFTQKGNLLRHIKL [46F_47K_49E_50V_52G_53A_54A_55F_67L_, Q9UKT9]",2.13,-0.688,-1.68,0.479
"FDCEVCGAAFTQKGNLLRHIKL [46F_47D_49E_50V_52G_53A_54A_55F_67L_, Q9UKT9]",2.09,0.14,0.426,1.14
"LTCPICGFPCTQKGNLLRHIKL [46L_47T_49P_50I_52G_53F_54P_55C_67L_, Q9UKT9]",0.155,1.3,1.14,1.64
"FDCPICGHEFTQKGNLLRHIKL [46F_47D_49P_50I_52G_53H_54E_55F_67L_, Q9UKT9]",-3,-2.96,-2.14,-2.07
"FVCNQCGHVFTQKGNLLRHIKL [46F_47V_49N_50Q_52G_53H_54V_55F_67L_, Q9UKT9]",-2.66,-3.07,-2.27,-2.93
"FMCEICGRFFTQKGNLLRHIKL [46F_47M_49E_50I_52G_53R_54F_55F_67L_, Q9UKT9]",-2.5,-2.11,-1,-1.98
"FSCDVCGAMFTQKGNLLRHIKL [46F_47S_49D_50V_52G_53A_54M_55F_67L_, Q9UKT9]",0.106,-0.592,-0.74,-1.71
"FVCDICGAAFTQKGNLLRHIKL [46F_47V_49D_50I_52G_53A_54A_55F_67L_, Q9UKT9]",0.447,2.48,1.33,1.87
"FCCDICGAAFTQKGNLLRHIKL [46F_47C_49D_50I_52G_53A_54A_55F_67L_, Q9UKT9]",2.88,2.17,0.975,0.534
"FQCDICGAAFTQKGNLLRHIKL [46F_47Q_49D_50I_52G_53A_54A_55F_67L_, Q9UKT9]",1.74,2.51,0.983,3.01
"FMCDICGAAFTQKGNLLRHIKL [46F_47M_49D_50I_52G_53A_54A_55F_67L_, Q9UKT9]",0.96,1.45,2.6,0.343
"FWCDICGAAFTQKGNLLRHIKL [46F_47W_49D_50I_52G_53A_54A_55F_67L_, Q9UKT9]",3.12,3.67,1.49,-0.516
"FYCDICGAAFTQKGNLLRHIKL [46F_47Y_49D_50I_52G_53A_54A_55F_67L_, Q9UKT9]",3.37,3.23,2.4,-0.554
"FACDICGAAFTQKGNLLRHIKL [46F_47A_49D_50I_52G_53A_54A_55F_67L_, Q9UKT9]",3.42,2.04,-0.474,-0.517
"FRCDICGAAFTQKGNLLRHIKL [46F_47R_49D_50I_52G_53A_54A_55F_67L_, Q9UKT9]",1.51,1.47,2.34,1.21
"FICDICGAAFTQKGNLLRHIKL [46F_47I_49D_50I_52G_53A_54A_55F_67L_, Q9UKT9]",-0.22,2.29,1.39,1.5

# Reference: the supplement of paper PMC12645437, “Orthogonal IMiD-Degron Pairs Induce Selective Protein Degradation in Cells” (ACS Chemical Biology, 2025)
